Each structure is given as a SMILES string. Compounds without any hit were thinned out: in the full panel of roughly 83,000, 20% have a hit.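 The endpoint reported here, percent growth, reads 100 for growth as untreated, 0 for no net growth and -100 for all cells dead.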 Values without a mark were called inactive. Calls of active or inactive are those of the source. How the source made its calls: active means growth percent below 10; inactive means the rest.

In this assay the test system is HL-60(TB) leukemia. The assay can be described thus: NCI-60 one-dose screen, 48 h (100 = growth as untreated, 0 = no growth, -100 = all killed). The settings on record: 10 µM unless noted.
Turning to `COc1ccc(/C=N\NC(=O)c2ccc3nc(-c4ccc(Br)cc4)[nH]c3c2)cc1`, the growth is 84.4%. Regarding `COC(=O)CCCNCCCn1ccc2cc(NCc3cccc(-c4ccccc4)c3C)ccc21`, the growth is 16.7%. Turning to `Cc1ccccc1NC(=O)Nc1nc2ccc([N+](=O)[O-])cc2s1`, the growth was -27.7% (active). For the compound `C[C@H]1[C@H](C)CC[C@]2(COC(=O)c3cccnc3)CC[C@]3(C)C(=CC[C@@H]4[C@@]5(C)CCCNC(C)(C)[C@@H]5CC[C@]43C)[C@H]12`, the growth was 23.9%.

Turning to `O=C(CCCCCCN1CC(=O)N2[C@@H](c3cc(F)cc(F)c3)c3[nH]c4ccccc4c3C[C@H]2C1=O)NO`, the growth is 16.2%.

On to `COC(=O)c1cccc(NC2=C(Cl)C(=O)c3nc(C)ccc3C2=O)c1`, for which the growth was 24.3%. Take `CCO/C=N/C1=C(C#N)C(c2ccc(Cl)cc2)c2sc3c(C)cccc3c2O1` (stereo not drawn): the growth was -12.7% (active). As to `CS(=O)(=O)c1ccc(/C(=N/N=C(N)N)c2ccc(F)cc2)cc1`, the growth is 97.8%. For the compound `O=C(N/N=C/c1ccc([N+](=O)[O-])s1)c1[nH]c2ccc(Br)cc2c1-c1ccccc1`, the growth is -28.9% (active). On to `Cc1ccc(-c2nnc(SCc3ccc(O)c4ncccc34)n2-c2ccccc2)cc1`, for which the growth is 0.292% (active). On to `CN(c1ccc(F)cc1)S(=O)(=O)c1ccc(-c2cnc(C3CC3)o2)cc1`, for which the growth was -15.8% (active).

On to `CCCCCc1ccc(S(=O)(=O)Nc2cccc(-c3csc(NC(=O)CCCCCN4CCN(CCO)CC4)n3)c2)cc1`, for which the growth is 63.4%. As for `CC1=C(SCC(=O)OCCCCCC(C)C)C(=O)c2ccccc2C1=O`, the growth was 86.8%.

For the origin of these results see PubChem BioAssay (NCI).
